The supplement of paper PMC12636033
± gives the standard deviation of the averaged measurements. The full ranking holds about 33,000 sequences; the median of “E-score (rank enrichment, -0.5 to 0.5)” is about -0.0068, and the highest 2% start at about 0.24. The sample as a whole holds a higher share of the highest values than the screen did.

Test system: muMax20 (Max(13-93) K31hArg/K57hArg, M65Nle)
Assay: PBM 8-mer E-score (E-score (rank enrichment, -0.5 to 0.5)); higher = stronger preferential binding
Experimental: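 Protein binding microarray (universal PBM chip covering all 10-mers in fixed probe flanks) with chemically synthesized human Max(13-93) bHLH-LZ analogs (not full-length Max) bearing noncanonical residues (hArg, Tha, Aib, Nle at 65) and aromatic Cys staples. Read-out per 8-mer (and its reverse complement): E-score (rank-based enrichment, -0.5 to 0.5) and Z-score of median probe intensity.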

Row | Sequence | PBM 8-mer E-score
1 | GACTAAGC | -0.239 ± 0.043
2 | GCCCGCCC | 0.0169 ± 0.057
3 | CACGTGCA | 0.451 ± 0.049
4 | AAAAAGCG | 0.0746 ± 0.018
5 | ACGTGATA | 0.33 ± 0.082
6 | ACATATAT | 0.323 ± 0.054
7 | GAGTGCCC | -0.0978 ± 0.005
8 | AATGTTGT | 0.28 ± 0.01
9 | TCCCGACA | -0.0715 ± 0.11
10 | TCCATTAA | -2.5e-05 ± 0.096
11 | CTGCATTA | 0.0657 ± 0.06
12 | CATGTGGG | 0.309 ± 0.033
13 | AATAGTAT | 0.24 ± 0.012
14 | AAGCTGAT | 0.313 ± 0.042
15 | ACGACGCA | 0.00737 ± 0.11
16 | AGAAACAA | 0.2614 ± 0.0014
17 | ATATCACA | 0.117 ± 0.14
18 | AAGTCTTC | 0.0741 ± 0.052
19 | AAATGTGT | 0.175 ± 0.1
20 | CATAGTAA | 0.163 ± 0.055
21 | AAAAAGCA | 0.218 ± 0.046
22 | AATATTGC | 0.138 ± 0.076

Row | Sequence | PBM 8-mer E-score
23 | CGCATCTA | 0.176 ± 0.0097
24 | AGAATAAT | 0.116 ± 0.05
25 | CATGGTCG | 0.0286 ± 0.039
26 | AGACCTGG | -0.177 ± 0.069
27 | GTTAACAA | 0.17 ± 0.0025
28 | ATTTAGAC | 0.0494 ± 0.067
29 | CACAATAC | 0.126 ± 0.028
30 | AATAACAG | 0.0596 ± 0.12
31 | ATCACACC | 0.12 ± 0.065
32 | TCACATGA | 0.173 ± 0.029
33 | ACGCACGA | 0.0808 ± 0.025
34 | ACCTACTG | 0.118 ± 0.053
35 | ACAATAAT | 0.286 ± 0.0027
36 | ATCAAAAT | 0.0188 ± 0.1
37 | GCCCTACA | -0.127 ± 0.021
38 | CTGAGCTA | -0.17 ± 0.098
39 | ACTACACG | 0.149 ± 0.0089
40 | AAAACAGT | 0.252 ± 0.029
41 | AAAAACCC | -0.0325 ± 0.027
42 | TAATGTAA | 0.252 ± 0.024
43 | GCTTGCAA | 0.0886 ± 0.032
44 | CAAATACA | 0.325 ± 0.037

Row | Sequence | PBM 8-mer E-score
45 | GCTCGTTA | 0.0811 ± 0.07
46 | AATGTCAT | 0.0752 ± 0.093
47 | AAACGGGC | 0.0187 ± 0.03
48 | GGGTCGAC | -0.00629 ± 0.1
49 | ATAATATA | 0.263 ± 0.042
50 | GATAGTAA | 0.0883 ± 0.11
51 | CCCGAATA | -0.0449 ± 0.17
52 | AAACAAAC | 0.154 ± 0.025
53 | AGCGATTC | -0.0904 ± 0.024
54 | AAACTTTA | 0.2 ± 0.068
55 | CGTCGGGC | -0.152 ± 0.008
56 | CTACATAC | 0.178 ± 0.042
57 | CGTCTGGA | -0.178 ± 0.11
58 | AGTATTCG | 0.0983 ± 0.088
59 | CTATTACA | 0.171 ± 0.028
60 | CGGGGGGA | -0.222 ± 0.029
61 | TGAAGACA | -0.094 ± 0.12
62 | AACATATA | 0.286 ± 0.079
63 | CTAAAGCA | 0.0825 ± 0.012
64 | GTCTTAGA | -0.0878 ± 0.12
65 | ATAACGCG | 0.073 ± 0.11
66 | ATAACACG | 0.251 ± 0.014

Row | Sequence | PBM 8-mer E-score
67 | ACCGAGAA | -0.187 ± 0.0095
68 | ATTAAGTA | 0.24 ± 0.02
69 | ATATATGA | 0.218 ± 0.069
70 | AGAATGTA | 0.159 ± 0.034
71 | AAAGATAG | 0.0409 ± 0.14
72 | ATACTTTA | 0.279 ± 0.0074
73 | ACACGCGT | 0.238 ± 0.014
74 | CAACGAGA | 0.0722 ± 0.14
75 | GCTCACCA | -0.15 ± 0.068
76 | ACTATTAC | 0.0842 ± 0.022
77 | TAATACCA | 0.24 ± 0.014
78 | ATCCAGCC | -0.09 ± 0.07
79 | CATCGAGC | -0.0831 ± 0.0056
80 | CACTTGCC | 0.168 ± 0.14
81 | ATTATAAT | 0.201 ± 0.042
82 | AGACCCCA | 0.177 ± 0.046
83 | CCGTGCGC | -0.143 ± 0.07
84 | GTTTGAAA | 0.237 ± 0.022
85 | CAAGATAC | 0.153 ± 0.0086
86 | ATACAGTA | 0.233 ± 0.095
87 | GTAAAACA | 0.108 ± 0.0083
88 | AGCTGTAC | -0.0262 ± 0.13

Row | Sequence | PBM 8-mer E-score
89 | ATGTATTC | 0.107 ± 0.074
90 | ACTATGCG | 0.16 ± 0.042
91 | GCATGTCC | 0.00639 ± 0.093
92 | AGCACTCG | -0.199 ± 0.078
93 | ATATTATA | 0.308 ± 0.012
94 | TATTATAA | 0.28 ± 0.079
95 | ATAAAGAA | 0.264 ± 0.018
96 | GATAAAGA | 0.195 ± 0.048
97 | ATCTGGTA | -0.00159 ± 0.021
98 | GAATAAAA | 0.0698 ± 0.033
99 | ATTGCAAA | 0.0872 ± 0.083
100 | ATATTTAC | 0.196 ± 0.025
101 | CAGATCCG | -0.166 ± 0.073
102 | GGATATTA | 0.125 ± 0.09
103 | AAACGGAA | -0.0336 ± 0.073
104 | CAAAAACC | 0.237 ± 0.016
105 | ACCATATG | 0.159 ± 0.02
106 | AAAAATGG | 0.153 ± 0.002
107 | AAACAATA | 0.234 ± 0.038
108 | CCGTGACA | 0.0799 ± 0.03
109 | ATGTGTTG | 0.225 ± 0.018
110 | CATCGGGC | -0.209 ± 0.08
